Results from PubChem BioAssay AID1851 (National Center for Advancing Translational Sciences (NCATS), 2009).
Screen size: about 16,000 compounds; about 5,100 (32%) were called active. Not shown: some 25% with an inconclusive outcome. Calls come from the whole dose curve; as a rule, active = well fitted curve in the direction sought with a large enough effect; inconclusive = small, poorly fitted or top-dose-only effect, or effect the other way; inactive = no such curve, though single readings can be large or run the other way. This is one part of the list.

These compounds were tested against Cytochrome P450 3A4 (Homo sapiens) (UniProt P08684) (assay: Cytochrome panel assay with activity outcomes). Conditions: recombinant CYP, pro-luciferin dealkylation, luminescence, p450-cyp3a4; series mostly up to 57.1 µM.
Sequence of Cytochrome P450 3A4 (Homo sapiens) (P08684 whole entry, looked up): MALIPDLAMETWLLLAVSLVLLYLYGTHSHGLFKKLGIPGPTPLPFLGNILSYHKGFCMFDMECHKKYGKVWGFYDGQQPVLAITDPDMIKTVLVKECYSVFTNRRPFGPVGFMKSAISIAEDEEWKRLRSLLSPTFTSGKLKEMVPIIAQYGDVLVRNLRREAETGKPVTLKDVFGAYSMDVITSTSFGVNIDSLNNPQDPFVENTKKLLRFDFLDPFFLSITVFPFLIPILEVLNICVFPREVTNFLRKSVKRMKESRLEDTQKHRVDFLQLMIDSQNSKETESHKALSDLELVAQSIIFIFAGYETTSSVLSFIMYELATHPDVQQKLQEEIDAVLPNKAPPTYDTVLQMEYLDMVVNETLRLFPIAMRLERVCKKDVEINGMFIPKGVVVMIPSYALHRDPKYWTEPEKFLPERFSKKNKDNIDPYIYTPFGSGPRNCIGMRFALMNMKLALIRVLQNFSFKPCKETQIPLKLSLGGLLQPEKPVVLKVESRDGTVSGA
% is set by controls: 0 for no effect and ±100 for the full control effect.

SMILES | AC50 | activity, negative = inhibition
CCCC[S@@](=N)(=O)CC[C@@H](N)C(=O)O | inactive | –
COC(=O)c1ccc(C2C(Oc3ccccc3)C(=O)N2CCc2ccc(OC)c(OC)c2)cc1 (centres undefined) | 2.82 µM (active) | –
O=C(CSc1ccccc1C(=O)O)NCc1ccco1 | inactive | –
CC1CN(C(=O)COc2ncnc3ccccc23)CC(C)O1 (centres undefined) | inactive | –
COc1ccc(O[C@H]2C=C[C@@H](c3ccccc3)O[C@@H]2CO/N=C(\C)CCN2CCc3nc(-c4ccccc4)c(-c4ccccc4)cc3C2)cc1 | – | -57.3% [at 11.4 µM] (inactive)
O=[N+]([O-])c1ccc(NN=C2c3ccccc3Cc3ccccc32)c([N+](=O)[O-])c1 | – | -5.06% [at 11.4 µM] (inactive)
O=c1cc(-c2ccccc2)[nH]n1-c1ccc([N+](=O)[O-])cc1 | 14.1 µM (active) | –
CCCOc1ccc(C(=O)NNC(=S)NC(=O)c2cc(-c3ccccc3)nc3ccccc23)cc1 | 8.91 µM (active) | –
COc1ccc2[nH]cc(CCNc3cc(-c4ccc(C(=O)N(C)C)cc4)ncn3)c2c1 | 6.31 µM (active) | –
CC1CC/C(=C\c2ccc3c(c2)OCO3)C(=O)/C1=C/c1ccc2c(c1)OCO2 (centres undefined) | 1.58 µM (active) | –
COc1cccc([C@@H]2Oc3ccc(OC)cc3/C(=N/O[C@@H](C)CN3CCCCc4nc(C)c(C)cc43)[C@@H]2O)c1 | 3.98 µM (active) | –
Cc1cc(C)c(-c2cc([C@H](C)O/N=C\[C@@H](C)[C@H](OCc3ccccc3)C(C)C)on2)c(C)c1 | – | -37.1% [at 11.4 µM] (inactive)
O=C(CCC1CCCCC1)Nc1c2c(nn1-c1ccc(F)cc1)CS(=O)(=O)C2 | 5.62 µM (active) | –
O=C(CC1(O)CCCCC1)OC1CCCC1 | – | -11.8% [at 11.4 µM] (inactive)
O=C(CCN1C(=O)C2C3C=CC(C3)C2C1=O)Nc1c(F)cccc1F (centres undefined) | 3.98 µM (active) | –
O=C(CSc1nnc(-c2ccc(Cl)cc2Cl)n1C1CCCCC1)NC1CCS(=O)(=O)C1 (centres undefined) | 10 µM (active) | –
COc1ccc(O[C@H]2C=C[C@@H](c3ccccc3)O[C@H]2COC(=O)CC/C(C)=N\OC[C@@H](O)[C@H]2O[C@H]3OC(C)(C)O[C@H]3[C@@H]2O)cc1 | 3.98 µM (active) | –
Cc1ccc(OCC(=O)NNC(=O)c2cc3ccccc3o2)cc1C | inactive | –
CC1=NN(c2ccc(F)cc2)C(=O)C1C(c1cccc(O)c1)c1c(C)[nH]n(-c2ccc(F)cc2)c1=O (centres undefined) | – | 2.16% [at 2.29 µM] (inactive)
Cc1ccc(CNC(=O)C2CC(c3ccccc3[N+](=O)[O-])=NO2)o1 (centres undefined) | inactive | –
CC(/C=N/NC(=O)Cc1cccs1)=C\c1ccco1 | – | 1.99% [at 2.29 µM] (inactive)

SMILES | AC50 | activity, negative = inhibition
Cn1c(=O)c2cc(S(=O)(=O)NCCC(=O)Nc3ccc(Cl)cc3)ccc2n(C)c1=O | inactive | –
COC(=O)c1cc(OC)c(OC)cc1NC(=S)N1CCCCC1 | 3.98 µM (active) | –
COc1ccccc1-c1nccc(NCc2ccccc2)n1 | 15.8 µM (active) | –
O=C(c1cccs1)N1CCN(C(=O)C(c2ccccc2)c2ccccc2)CC1 | inactive | –
CCCCCC1CCC(C(=O)NNC(=S)NCC)CC1 (centres undefined) | – | -1.07% [at 2.29 µM] (inactive)
Cc1ccccc1/C=C\C1=NCCN1 | inactive | –
COCCNc1cc(-c2c(C)noc2C)ncn1 | inactive | –
CSC1(SC2=NCCN2)SC2(NCCN2)S1 | 1.26 µM (active) | –
CC[N+](CC)(CC)CC(=O)Nc1c(C)cccc1C | inactive | –
CO[C@H]1COC(=O)[C@H](C)NC(=O)C/C=C\[C@@H](C)[C@@H](NS(=O)(=O)c2ccc(C)cc2)COC(=O)C/C=C\[C@@H]1C | 3.98 µM (active) | –
Cn1nc(C(F)(F)F)c(C(=O)Nc2ccc(F)cc2F)c1Sc1ccc(C(F)(F)F)cc1 | 12.6 µM (active) | –
FC(F)(F)c1ccccc1-c1ccc2ncnc(NCc3cccnc3)c2c1 | 1.58 µM (active) | –
CCCCNS(=O)(=O)c1ccc(OC)c(Cl)c1Cl | 11.2 µM (active) | –
COc1cc(O)c2c(O)c3c(c4c2c1[C@@]1(C4)C(C)=CCCC1(C)C)[C@H](O)[C@@]1(O)CC(=O)C(C(N)=O)=C(O)[C@]1(O)C3=O | – | -13.9% [at 11.4 µM] (inactive)
CCc1ccc(C(C(=O)NCc2ccc(OC)cc2)N(CCOC)C(=O)Cc2cccs2)cc1 (centres undefined) | 1 µM (active) | –
O=C1N=C2SCCN2/C1=C\c1c(Cl)cccc1Cl | 10 µM (active) | –
COc1ccc(-c2nc3cnc(N4CCNCC4)nc3n(C3CC3)c2=O)cc1 | 10 µM (active) | –
c1ccc(-n2cnc3cc(NCc4cccs4)ccc32)cc1 | 7.08 µM (active) | –
C[N+](C)(C)CCCSc1nc2ccccc2[nH]1 | – | 4.86% [at 11.4 µM] (inactive)
Cc1cc(C)c(S(=O)(=O)n2ccc(-c3ccc(OCCN(C)c4ccccn4)cc3)n2)c(C)c1 | 2.24 µM (active) | –
Cc1cc(=O)oc(C)c1C(=O)N1CCCCC1 | inactive | –

SMILES | AC50 | activity, negative = inhibition
O=C1NC(c2cccc([N+](=O)[O-])c2)=CCN1c1ccccc1O | inactive | –
CCOC(=O)C1CCCN(C(=O)c2cc3nc(-c4ccc5c(c4)OCO5)cc(C(F)(F)F)n3n2)C1 (centres undefined) | 3.98 µM (active) | –
Oc1c(Cl)cc(CN(Cc2cc(Cl)c(O)c(Cl)c2)C2CCCCC2)cc1Cl | – | -4.66% [at 11.4 µM] (inactive)
Cc1ccc(Cn2cccc(NC(=O)NCc3ccccc3)c2=O)cc1 | inactive | –
C/C(=N\N=C1\NC(=O)CC(C(=O)O)S1)c1cccs1 (centres undefined) | inactive | –
CCC1CCCCN1CCn1c(=S)[nH]c2cc(OC)c(OC)cc2c1=O (centres undefined) | 14.1 µM (active) | –
COC(=O)[C@@H]1CC[C@H](C)[C@@H](c2ccc(C)cc2)N1C(=O)c1ccc(/C=N\OC[C@@H](C)[C@H](OCc2ccccc2)C(C)C)cc1 | 3.98 µM (active) | –
CC(C)c1cc(C(F)(F)F)nc(NNc2nc(C(C)C)cc(C(F)(F)F)n2)n1 | 3.16 µM (active) | –
COc1ccc2[nH]cc(CCNc3ncncc3-c3ccccc3C(F)(F)F)c2c1 | 0.251 µM (active) | –
CN(C)S(=O)(=O)c1ccc2c(c1)/C(=C/c1cc3c([nH]1)CCCC3)C(=O)N2 | 5.01 µM (active) | –
COc1ccccc1OCCn1cc(C(=O)c2ccco2)c2ccccc21 | 3.98 µM (active) | –
O=C(CCCCn1c(=S)[nH]c2ccsc2c1=O)NCc1ccco1 | 7.08 µM (active) | –
CC#CCCCC(=O)Nc1ccc(C(=O)O)cc1 | inactive | –
O=C(NNC(=S)Nc1ccccc1)c1ccco1 | inactive | –
CS(=O)(=O)Nc1cccc(-c2ccc3ncnc(NC4CC4)c3c2)c1 | 6.31 µM (active) | –
c1csc(CNc2ncnc3ccc(-c4ccoc4)cc23)c1 | 7.94 µM (active) | –
COc1ccc2c(c1)CCCC21NC(=O)N(CC(N)=O)C1=O (centres undefined) | inactive | –
CCC(=O)Nc1ccc(C(=O)NNC(=O)c2cccs2)cc1 | inactive | –
NC(=O)c1cc[n+](CC2=C(C(=O)[O-])N3C(=O)[C@@H](NC(=O)Cc4cccs4)[C@@H]3SC2)cc1 | inactive | –
COc1ccc(C(=O)NC2CCN(C(=S)Nc3cccc(C)c3)CC2)cc1 | 15.8 µM (active) | –
Cc1ccccc1-c1cc(N(C)Cc2ccco2)ncn1 | inactive | –

SMILES | AC50 | activity, negative = inhibition
COCCNc1nc(-c2ccccc2Cl)nc2ccccc12 | 12.6 µM (active) | –
Nc1nc(Cl)nc2c1ncn2[C@@H]1O[C@@H](COP(=O)(O)OP(=O)(O)OP(=O)(O)O)[C@@H](O)[C@H]1O | inactive | –
Cc1ncc([N+](=O)[O-])n1CCO | – | -4.85% [at 25.6 µM] (inactive)
CS(=O)(=O)N1CCC2(CCN(c3ccncc3)CC2)CC1 | inactive | –
CCCOc1ccc(-c2nc(N)n[nH]2)cc1 | – | 8.08% [at 11.4 µM] (inactive)
O=C(NCCN1CCOCC1)c1ccc2ccccc2c1 | inactive | –
Nc1nc(-c2cccnc2)cc(-c2cc(-c3cccnc3)nc(N)n2)n1 | – | -3.62% [at 11.4 µM] (inactive)
COc1cc(CNn2nnnc2N)ccc1OCc1c(Cl)cccc1Cl | 0.562 µM (active) | –
O=C(c1cccc(F)c1)N1CCC[C@@]2(CCN(c3ccccc3)C2)C1 | 6.31 µM (active) | –
O=C(Nc1ccc(Cl)cc1)OCc1cc(-c2ccccc2Cl)on1 | – | 28.2% [at 2.29 µM] (inactive)
COCC(=O)N1CCC2(CC1)CN(Cc1ccc(C#N)cc1)C2 | inactive | –
COC(=O)c1sccc1NC(=O)CN(C)NS(=O)(=O)c1ccc(F)cc1 | inactive | –
COC(=O)c1cnn(C(=O)c2ccccc2Br)c1N | inactive | –
C/C(CCC(=O)OC[C@@H]1O[C@H](C#Cc2ccccc2)C=C[C@@H]1Oc1ccc(C)cc1)=N/O[C@@H](C)CN1CCCCc2nc(C)c(C)cc21 | 3.16 µM (active) | –
O=c1c2ccccc2c(-c2ccccc2)nn1-c1ccc(Cl)c(Cl)c1 | inactive | –
C/C(=N\O)c1cccc[n+]1Cc1ccccc1 | – | -11.2% [at 11.4 µM] (inactive)
COc1ccc2nc(C)cc(SCC(=O)NNC(=O)COc3ccccc3)c2c1 | 2.82 µM (active) | –
O=C(O)c1ccccc1-c1ccccc1C(=O)Nc1ccc2c(c1)Cc1cc(F)ccc1-2 | – | -16.4% [at 11.4 µM] (inactive)
Cc1cc(C)cc(-n2c(C)cc(C=C(C#N)C#N)c2C)c1 | inactive | –
CCC(C)NC(=O)c1c(C)cc(=O)oc1C (centres undefined) | inactive | –
N#Cc1cccc(C(c2nnnn2C2CCCC2)N2CCCCCC2)c1 (centres undefined) | 5.01 µM (active) | –
